About 79,000 compounds went through this panel and 15% of them were active in at least one assay; those are over-represented in the sample as a whole. Rule as the data show it: active = growth inhibition above about 70%; inactive = the rest.
Legend:
[1] = NCI Yeast Anticancer Drug Screen. Data for the rad50 strain (AID 155);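 also: 0% = growth of vehicle-only cultures of the same strain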; conditions: S. cerevisiae rad50 strain growth inhibition; at 50.0 µM; hits give high values
Summary of the method: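 Inhibition values express reduced yeast growth in compound-treated cultures relative to vehicle-treated controls.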

[2] = NCI Yeast Anticancer Drug Screen. Data for the mec2-1 strain (AID 157); conditions: S. cerevisiae mec2-1 strain, at 50.0 µM, hits give high values
Summary of the method: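 Readout is yeast growth inhibition, normalised to vehicle-treated controls, in the mec2-1 strain exposed to compound.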

[3] = NCI Yeast Anticancer Drug Screen. Data for the sgs1 mgt1 strain (AID 161);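 also: 0% = growth of cultures given vehicle only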; conditions: S. cerevisiae sgs1 mgt1 strain, at 50.0 µM, hits give high values
Summary of the method: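 Compounds are added to genetically altered yeast, and growth is compared with cultures given vehicle alone to give percent inhibition.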

[4] = NCI Yeast Anticancer Drug Screen. Data for the cln2 rad14 strain (AID 165);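 also: 0% = growth equal to vehicle treated cultures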; conditions: S. cerevisiae cln2 rad14 strain, at 50.0 µM, hits give high values
Summary of the method: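 Relative to vehicle controls, growth inhibition of compound-treated cln2 rad14 yeast was recorded.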

[5] = NCI Yeast Anticancer Drug Screen. Data for the bub3 strain (AID 167); conditions: S. cerevisiae bub3 mutant strain, at 50.0 µM, hits give high values
Summary of the method: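 Steps: expose the mutant yeast strain to compound; grow alongside vehicle-treated cultures; measure growth; express inhibition against the vehicle cultures.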

[6] = NCI Yeast Anticancer Drug Screen. Data for the mlh1 rad18 strain (AID 175); conditions: S. cerevisiae mlh1 rad18 strain growth inhibition; at 50.0 µM; hits give high values
Summary of the method: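 Test agents were incubated with a yeast strain of defined genotype (DNA damage repair defect). Inhibition of growth was derived by comparison with vehicle-exposed cultures.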

Measured: growth inhibition

COc1ccccc1N/C(=C\C(=O)C(=O)NC12CC3CC(CC(C3)C1)C2)c1ccccc1
inactive: [1] 11.4% | [2] 2.55% | [3] 8.65% | [4] 2.25% | [5] 3.75% | [6] 14.2%

CSc1c(C)n([O-])c2ccccc2[n+]1=O
inactive: [1] 23.1% | [2] 26.1% | [3] 8.85% | [4] -20.5% | [5] 26.1% | [6] 5.4%

O=S(Cc1cc2c(cc1Br)OCO2)c1ccccc1 (stereo not drawn)
inactive: [1] -27% | [2] -33.5% | [3] -20% | [4] -22.4% | [5] -37.7% | [6] -29.1%

Source: PubChem BioAssay (NCI)
